# According to PubChem BioAssay AID2113 (National Center for Advancing Translational Sciences (NCATS), 2009):
# Results filed as inconclusive are left out. Activity calls are given as the source filed them. The call rests on the fitted dose curve; in most records, active means well fitted curve in either direction with a large enough effect; inconclusive means small, poorly fitted or top-dose-only effect; inactive means no such curve, though single readings can be large or run the other way.
# Molecular target: Lysosomal alpha-glucosidase (Homo sapiens) (UniProt P10253)
# Assay: Confirmation of Inhibitors and Activators of Human alpha-Glucosidase From Spleen Homogenate
# Conditions: alpha-glucosidase enzyme activity; series mostly up to 60.5 µM
# Source text: NIH Chemical Genomics Center [NCGC]
# NIH Molecular Libraries Probe Production centers Network [MLPCN]
# Assay Submitter (PI): Wei Zheng
# Alpha-glucosidase is responsible for hydrolysis of terminal, non-reducing 1,4-linked alpha-D-glucose residues with release of alpha-D-glucose. It is a lysosomal hydrolase that is required for the degradation of a small percentage (1-3%) of cellular glycogen in human. Deficiency of this enzyme results in glycogen-storage disease type II (GSDII), also referred to as Pompe disease, an autosomal recessive disorder. Structurally normal glycogen is accumulated in lysosomes and cytoplasm in affected patients, primarily in muscle tissues. Excessive glycogen storage within lysosomes may interrupt normal functioning of other organelles and leads to cellular injury. In turn, this leads to enlargement and dysfunction of the entire organ involved (eg, cardiomyopathy and muscle weakness).
# It has reported that the improper folding and trafficking of alpha-glucosidase resultinged from the genetic mutations may account for a significant number of Pomrope patients. […] We optimized this alpha-glucosidase assay in 1536-well plate format for identifying the novel small molecule inhibitors with the structures other than the sugar analogs in order to develop the new pharmacological chaperones. In particular, this assay is directed towards discovering compounds active in a more natural setting, tissue homogenate, that may have been missed by screens of the purified enzyme under more stringent conditions. This assay attempted to confirm hits from the primary screening.
# NCGC Assay Protocol Summary:
# This is a fluorogenic enzyme assay with 4-methylumbelliferyl-alpha-D-glucopyranoside as the substrate and human spleen homogenate containing alpha-glucosidase as the enzyme preparation. Upon hydrolysis of this fluorogenic substrate, the resulting product, 4-methylumbelliferone (which excites at 365 nm and emits at 440 nm) can be detected by a fluorescence plate reader. Data were normalized to the controls for basal activity (without enzyme) and 100% activity (with enzyme). The AC50 values were determined from concentration-response data modeled with the standard Hill equation.
# Assay buffer: 50 mM citric acid (titrated with potassium phosphate to pH 5.0), 0.01% Tween-20 (pH 5.0 is an optimal condition for this enzyme assay)
# 1536-well assay protocol for the alpha-glucosidase from human spleen homogenate:
# (1) Add 2 ul/well spleen homogenate (1 ug)
# (2) Add 23 nL compounds in DMSO solution. The final titration was 0.5 nM to 58 uM.
# (3) Add 2 ul of substrate (1 mM final)
# (4) Incubate at 37 C for 40 min
# (5) Add 2 ul stop solution (1M NaOH and 1M Glycine mixture, pH 10)
# (6) Detect the assay plate in a ViewLux plate reader (PerkinElmer) with Ex=365 nm and Em=440nm.
# Keywords: Alpha-glucosidase, Pompe Disease, pharmacological chaperone, chaperone therapy, high throughput screening, alpha-glucosidase inhibitor, MLSMR, MLSCN, NIH Roadmap, qHTS and NCGC
row,SMILES,outcome
1,C/C=C(/C)C(=O)O[C@H]1C(C)=C2C([C@@H]1OC(=O)CCCCCCC)[C@@](C)(OC(C)=O)C[C@@H](OC(=O)CCC)[C@@]1(O)[C@H]2OC(=O)[C@@]1(C)O (stereo not given in full),inactive
2,O[C@@H]1[C@H](O)[C@H]2[C@@H](O)CCN2C[C@@H]1O,inactive
3,C/C(O)=C(/C#N)C(=O)Nc1cc(Br)ccc1Br,inactive
4,CC(=O)Nc1ccc(OC(=O)c2ccccc2N)cc1,inactive
5,CC(C)(C)c1cc(C=C(C#N)C#N)cc(C(C)(C)C)c1O,inactive
6,OC[C@@H]1[C@@H](O)[C@H](O)[C@H]2[C@@H](O)CCN21,inactive
7,COc1ccc(Cc2nccc3cc(OC)c(OC)cc23)cc1OC,inactive
8,Cc1cc(C(=O)CS(=O)(=O)c2ccc(F)cc2)cc(C)c1OC(=O)N(C)C,inactive
9,Cc1cc(/C=C2/C(=O)NC(=O)N(Cc3ccco3)C2=O)c(C)n1-c1ccc(C(=O)O)cc1,inactive
10,CC(=O)[O][Hg][c]1ccccc1,inactive
11,O[C@H]1[C@H](O)[C@@H](O)CN2CC[C@H](O)[C@H]12,inactive
12,CCOc1ccc2cc(C#N)c(=O)oc2c1,inactive
13,CCCCC/C=C\C/C=C\C/C=C\C/C=C\CCCC(=O)NCCCC(=O)O,inactive
14,O=C(O)c1ccccc1-c1c2cc(Br)c(=O)cc-2oc2[c]([Hg])c(O)c(Br)cc12,inactive
15,Cc1cc(/C=C2\C(=O)NC(=O)N(c3ccc(F)cc3)C2=O)c(C)n1-c1ccc(C(=O)O)cc1,inactive
